For this assay, the system named is VDR:RXRa (NR concentration 270 nM, RXRa partner concentration 90 nM). Briefly: PBM binding z-score (relative to random genomic background probes); higher = stronger binding; sequences stand for … in GC…GCGATTGACAGCGTAGAATGAAGG
The method, then: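 Protein-binding microarray (Agilent 4x180K custom design, double-stranded 60-nt probes: 5' GC cap, 34-nt variable region, 24-nt constant primer region; full probe sequence given). Purified or IVT nuclear receptor:RXRα heterodimers (3:1 NR:RXRα, mostly 270:90 nM) or homodimers were incubated for 1 h in PBS with 2% milk and no ligand, then detected with Alexa488 antibodies. Fluorescence from o1-orientation probes (~5 replicates averaged) was converted to z-scores against 500 random hg19 background probes. Variable regions are seed direct-repeat (DR0–DR5) sites, all their single-nucleotide variants and half-site ablations.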
Take TTACCACGGTGAAGGTCGTTGATCCCTCTGTAGA: the PBM binding z-score was 0.957.
In turn, TGAATGAGGTTAAAGATCAGGGACCGTGGCGTCG had a PBM binding z-score of 1.77.
In the case of ATCTCTAGGTAACCAAGTACAGTGAATGCCGAAC it was 1.19.
Next, AGTCAAATTTCAGGACGAGGTAACGTAAAGCACG: -0.0744; TAGCCTAGGTCGTGGGCCAGTATACCACGCGAAC: -0.199.
Next, CATACTGGGCCATTCAGAGGTCATTGATCATATG: 4.15; CATACTGGGCCATCAGGTCATTGATATCAACGTT: 2.28; ACAATTAGTTGACTTAGGGCAACCGATACGACGC: 0.376.
CCTACTGGGCCATTCAAAGGTCATTGATCATATG had a PBM binding z-score of 3.96.
Next, TAGTCTAGGTCATTGGGCCAGTATAGTACGCATC: 2.5; TCGAGTAGGTTAGTCGGGGCAATCAGCCAACATA: 1.05.
In the case of GTACCAAGGTGAACAGGTCGTTGATGAGTAGGCG it was 1.15; in that of TCGAGTAAGTTAGGGGCATTCAGAATGGCGTCGA, 0.425.
Next, CATACAGGGTCAGCTAGGCCGGAGTAGGGACGGC: 3.08.
With AGAATGCGGTTATACGTAGATCAGGGAAGAAAGT, the PBM binding z-score is -0.334.
Next, CATACAGGGTCAGCTAGGACAGAGTAGGGACGGC: 4.03.
Next, CCTGGGAGGACAACAGGAGGTCAGAGCTGCCAGA: 1.99; GCTGCTAGCTCAGGTTGGTCAGCTAACGGGTACG: -0.71; GCTATTAGTTGAACGGGCAACCGAATGATTCTCG: -0.187.
In the case of TCGATTAGTTGATTAGGGCAACCGAAACAGCGGA it was 0.219.
For TCTGCTAGGTCAACGATGGTCAGATAATCTGCTA, the PBM binding z-score amounted to 1.78.
Next, TTACCAAGGTGAAGATCGTTGATCCCTCTGTAGA: -0.031; ACTCGTTGGTCAGCTGAGGTCACACACAATTCGG: 4.61.
Next, TCTGCTAGGTCAGTTGGTCAGCTCACGAGCTGCC: 0.484; ATCGAAAGGTCGAAGGTGATTATACCCACCCGAA: 2.61.
For CCTAGGTGGTCAAGGTCACACACGCTATAGGTAC, the PBM binding z-score amounted to 4.76.
As for CAGCCTAGGTCAGGGCAAGTATAGGAGGAACGTT, the PBM binding z-score worked out at 0.782.
Next, ATCGAAAGATCGAAGGTGAGTATACCCACCCGAA: 0.0219; CAAACTAGGACAAGAGGTCAAAGTCCGCTTCCCG: 5.
Next, TGAATGAGGTTATAATATCAGGGAACGTTGCAAA: 1.35; GCTGCTAGGTCAGGTTGGACAGCTAACGGGTACG: 0.304; CCTGCTAGGTCATGGTCAGCTAGTCTACAGTATG: 1.65.
In the case of AATACAGGGTCATCGTAGGCCAGATTACGCACAG it was 5.22.
Regarding GCTGCTAGGTCAGGTTGGTTAGCTAACGGGTACG, the PBM binding z-score was 0.262.
In the case of CCTACTGGGCCTAGGTCATTGATCAGTCAAAGCA it was 0.813; in that of ATCTCTAGGTAAAGTTCAGTGCAAGATCGATAGA, 1.87; in that of CCTACTGGGCCAAAAGGGTCATTGATGCCGATAA, 4.44.
Next, TCATATAGGTAAAGTTGAAAGTCGAACGATATGA: 0.583.
In the case of GGAACGAGGGCATAGTTGATAGCATCTGTCGACG it was 0.655; in that of CTCGAAAGGTCGGTTGAGCTGAGTATACGGATAA, 0.528.

(Values after the supplement of paper PMC6555819.)
